Source: PubChem BioAssay
NCOA1 inh – inhibitors of human steroid receptor coactivator 1 (SRC1); Q15788; HEK293 GAL4-SRC1 luciferase reporter, luminescence; inhibition, % at 3.6 µM; hit rate 0.12% among 360,000; AID 588354;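 active means inhibition above the campaign mean plus 3 SD, with each screening campaign given its own cutoff, cut at about 60% in these data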
SRC3 inh – human NCOA3 inhibition. HEK293 GAL4-SRC3 luciferase reporter, luminescence. inhibition, % at 3.6 µM. hit rate 0.17% among 360,000;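 active means inhibition above a per-campaign cutoff, the mean of all compounds plus 3 SD, cut at about 60% in these data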;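 further: higher means less SRC3-driven luciferase light from the GAL4 reporter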
NR5A2 inv ag – suppresses constitutive activity of human LRH-1. O00482. HEK293T StAR-luciferase reporter, LRH-1 transfected, 24 h. inhibition, % at 3.6 µM. hit rate 0.13% among 360,000. AID 602396;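 active means inhibition above the mean inhibition of all tested compounds plus 3 SD, cut at about 73% in these data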
Target sequence (O00482 whole entry, looked up): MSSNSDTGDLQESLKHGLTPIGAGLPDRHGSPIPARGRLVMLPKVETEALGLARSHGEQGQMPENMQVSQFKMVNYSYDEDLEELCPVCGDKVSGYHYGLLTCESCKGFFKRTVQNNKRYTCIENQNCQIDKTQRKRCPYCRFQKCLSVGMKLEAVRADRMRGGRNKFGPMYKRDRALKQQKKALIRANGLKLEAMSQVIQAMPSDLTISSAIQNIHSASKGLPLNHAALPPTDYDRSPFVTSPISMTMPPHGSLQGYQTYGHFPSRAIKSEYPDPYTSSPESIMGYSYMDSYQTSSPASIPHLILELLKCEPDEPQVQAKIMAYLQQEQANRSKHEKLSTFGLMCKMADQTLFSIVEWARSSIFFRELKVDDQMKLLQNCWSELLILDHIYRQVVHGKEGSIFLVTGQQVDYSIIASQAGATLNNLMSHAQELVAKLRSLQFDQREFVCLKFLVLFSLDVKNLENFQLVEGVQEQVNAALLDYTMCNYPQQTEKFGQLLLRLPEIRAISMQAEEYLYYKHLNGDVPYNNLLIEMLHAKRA
NR2F2 inh – blocks human COUP-TFII nuclear receptor; P24468; AID 686940; inhibition, % at 8.6 µM; hit rate 0.7% among 370,000; HEK293T NGFI-A luciferase reporter, luminescence;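 active means inhibition above a per-plate cutoff, mean inhibition of test wells between control levels plus 3 SD, cut at about 38% in these data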;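 further: cells cotransfected with COUP-TFII expression vector driving the NGFI-A reporter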
NCOA2 inhibitor – human SRC2 (NCOA2) inhibition; Q15596; inhibition, % at 9 µM; HEK293 GAL4-SRC2 luciferase reporter, luminescence; hit rate 0.17% among 370,000;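 active means inhibition above the mean inhibition of all tested compounds plus 3 SD, set per campaign, cut at about 52% in these data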
Each line names hits and unclear results; the compound was inactive in the other large screens; ! = not confirmed by another sample. Sampled rows, rich in hits. Any-hit rate of the full collection: about 0.81%.

CC(=O)n1cc(N(C(=O)CCl)c2ccccc2)c2ccccc21	none
CCCC(=O)Nc1ccc(C(=O)N/N=C/c2ccc([N+](=O)[O-])o2)cc1	NCOA1 inh 65, SRC3 inh 71, NR5A2 inv ag 83
Cc1ccnc(NC(=O)CCCOc2cc(=O)n(C)c3ccccc23)c1	NR5A2 inv ag 74
CN1c2ccc(-c3cccc(F)c3)cc2[C@H]2[C@H](CCN2S(=O)(=O)c2cccc(F)c2)[C@H]1CO	none (no result: NCOA1 inh, SRC3 inh, NR5A2 inv ag)
COc1ccc(Br)cc1/C=C/C(=O)c1ccc(NC(C)=O)cc1	SRC3 inh 71, NCOA2 inhibitor 61
CSc1ccc(CN(C)C(=O)c2cccc(S(=O)(=O)NCc3ccccc3)c2)cc1	none
NS(=O)(=O)c1ccc(Sc2nc3ccccc3s2)c([N+](=O)[O-])c1	SRC3 inh 62
O=C(Nc1ccc(N2CCN(C(=O)c3ccccc3)CC2)cc1)c1ccc(Br)o1	none
CN(Cc1cnc2nc(N)nc(N)c2n1)c1ccc(C(=O)NC(CCC(=O)O)C(=O)O)cc1 (centres undefined)	NCOA1 inh 78, SRC3 inh 83, NR5A2 inv ag 79
COc1cccc(/C=N/NC(=O)c2ccc(-c3ccccc3)cc2)c1O	SRC3 inh 68
COc1cccc2c1C1COC3C4CC(C(=O)O)C(C(C2)N13)N4C (centres undefined)	NR5A2 inv ag 88
Cc1ccc2cccc(NS(=O)(=O)c3ccccc3)c2n1	NCOA2 inhibitor 75 (no result: NCOA1 inh, SRC3 inh, NR5A2 inv ag)
Cc1ccc(N(C(=O)CCl)C(C(=O)NC2CCCCC2)c2cccnc2)cc1C (centres undefined)	NCOA2 inhibitor 63 (no result: NCOA1 inh, SRC3 inh, NR5A2 inv ag)
O=C(Nc1ccc(Cl)c(S(=O)(=O)N2CCOCC2)c1)c1ccc(OCC2CCCO2)cc1 (centres undefined)	SRC3 inh 73 (no result: NR2F2 inh, NCOA2 inhibitor)
COC(=O)[C@]12C[C@H](CC(=O)NCc3ccc(OC)c(OC)c3)C(=O)N(CCC3=CCCCC3)C1=C[C@H](C(C)C)O[C@@H]2C1CC1	none (no result: NCOA1 inh, SRC3 inh, NR5A2 inv ag)
Cc1ccc(S(=O)(=O)N2CCCC2C(=O)N2CCc3ccccc3C2)cc1 (centres undefined)	none (no result: NCOA1 inh, SRC3 inh, NR5A2 inv ag)
O=C(CCCN1C(=O)/C(=C/c2ccccc2Cl)SC1=S)N1CCCC1	none
COc1ccc(C[N+]2=C(N)NC3=C(C)Cn4c(=O)n(-c5ccccc5)c(=O)n4C3C2)c(OC)c1 (centres undefined)	none (no result: NCOA1 inh, SRC3 inh, NR5A2 inv ag)
O=[N+]([O-])c1cccc2ccc(N3CCOCC3)nc12	none
COc1ccc(Cc2nc3ccc(C(=O)N4C[C@@H](C)O[C@@H](C)C4)cc3o2)cc1OC	none
Nc1nc(=S)c2ncn([C@@H]3O[C@H](CO)[C@@H](O)[C@H]3O)c2[nH]1	NR5A2 inv ag 81
C=CC(=O)Nc1cccc(Nc2nc(N[C@H]3CC[C@H](N(C)C)CC3)nc3c2ncn3C(C)C)c1	NCOA1 inh 88, SRC3 inh 87, NR5A2 inv ag 98 (no result: NR2F2 inh, NCOA2 inhibitor)
CCCC(=O)NC(c1ccccc1Cl)c1ccc2cccnc2c1O (centres undefined)	NR5A2 inv ag 84
Cc1cc(C)c2sc(NNC(=O)c3ccc(S(=O)(=O)N4CCc5ccccc5C4)cc3)nc2c1	NCOA1 inh 70, SRC3 inh 81
Cc1ccc(-n2c(SCC(=O)c3ccccc3Cl)nnc2-c2cnccn2)cc1	none (no result: NCOA1 inh, SRC3 inh, NR5A2 inv ag)
CCCCC(=O)NC(c1ccc(OC)cc1)c1ccc2cccnc2c1O (centres undefined)	NR5A2 inv ag 103
CCOc1ccc(NC(=O)CCCc2cc(-c3ccc(OCC)cc3)on2)cc1	none
CCN1CCN(C(=S)c2ccc(-c3ccccc3)cc2)CC1	NCOA2 inhibitor 71
O=c1[nH]c(=O)n([C@H]2C[C@H](O)[C@@H](CO)O2)cc1F	NCOA1 inh 66, SRC3 inh 67
S=c1[nH]nc(C2CCCCC2)n1/N=C/c1ccncc1	NCOA1 inh 71, SRC3 inh 69
O=c1cc(N2CCN(c3cccc(C(F)(F)F)c3)CC2)[nH]c(=O)n1C1CCCCC1	none (no result: NCOA1 inh, SRC3 inh, NR5A2 inv ag, NCOA2 inhibitor)
C1CCCCCC2(CCCCC1)OCC(CN1CCOCC1)O2 (centres undefined)	none
CN(C)S(=O)(=O)c1ccc(-c2csc(N/N=C/c3ccco3)n2)cc1	SRC3 inh 73
CCOc1ccc(/C=C2\NCCc3cc(OCC)c(OCC)cc32)cc1OCC	none (no result: NCOA1 inh, SRC3 inh, NR5A2 inv ag)
Cc1[nH]c2ccccc2c(=O)c1C(=O)/C=C/c1ccccc1	NCOA1 inh 64, SRC3 inh 72, NCOA2 inhibitor 65
C=CCN(CC=C)c1ncnc2[nH]ncc12	NCOA2 inhibitor 53
COc1ccc(CC(=O)Nc2ccc(-c3nnc(-c4ccccc4)o3)cc2)cc1OC	none (no result: NR2F2 inh, NCOA2 inhibitor)
COC1C(CO)OC(n2c3c(Cl)cccc3c3c4c(c5c6cccc(Cl)c6[nH]c5c32)C(=O)NC4=O)C(O)C1O (centres undefined)	NCOA1 inh 70, SRC3 inh 64
CCNC(=O)C1(C)CCCN(C(=O)c2ccc3sccc3c2)C1 (centres undefined)	none
C#Cc1ccc([C@@H]2C=C(C(=O)N3CCN(Cc4ccccc4)CC3)O[C@H](OCCCCO)C2)cc1	NR5A2 inv ag 89 (no result: NR2F2 inh, NCOA2 inhibitor)
Cc1cc(C)cc(N(CC(=O)NC2CCC(C)CC2)S(=O)(=O)c2ccc([N+](=O)[O-])cc2)c1 (centres undefined)	none (no result: NCOA1 inh, SRC3 inh, NR5A2 inv ag)
Oc1ccccc1N=Nc1ccccc1O	SRC3 inh 69
COc1cc(C(=O)O/N=C(\N)c2ccccn2)cc(OC)c1OC	none
Cc1ccc(NC(=O)Cn2cccc2C2=NC(c3ccccc3)CO2)cc1C (centres undefined)	NCOA2 inhibitor 100
O=C(N/N=C/c1c(O)ccc2ccccc12)c1cccnc1	SRC3 inh 77, NR5A2 inv ag 92
COc1ccc(C(=O)Nc2ccc(-c3ccc(C)o3)cc2)cc1S(=O)(=O)N1CCOCC1	NR2F2 inh 75
CC(C)C1=CC2C3C(=O)N(c4ccccc4)C(=O)C3C1C(=O)C2(C)O (centres undefined)	none (no result: NCOA1 inh, SRC3 inh, NR5A2 inv ag)
CNc1ccc2ncc(-c3cccc(C(=O)N(C)C)c3)n2n1	NCOA1 inh 69, NCOA2 inhibitor 56
OC[C@@H]1CN(Cc2ccccc2)C[C@H](n2cnc3c(NC4CC4)ncnc32)O1	none
O=C(NCc1ccco1)C1CCCN(S(=O)(=O)c2ccc(F)cc2)C1 (centres undefined)	none (no result: NCOA1 inh, SRC3 inh, NR5A2 inv ag)
C[n+]1c2cc(N)ccc2cc2ccc(N)cc21	NR5A2 inv ag 74!
COC(=O)c1c(C)n(-c2ccccc2)c2ccc(O)cc12	none
COc1ccc(Oc2c(Br)cnn(Cc3cccc4ccccc34)c2=O)cc1	none (no result: NCOA1 inh, SRC3 inh, NR5A2 inv ag)
CCOC1=C2[C@H](c3ccccc3)N(S(=O)(=O)c3ccc(C)cc3)[C@H](C(C)C)[C@H]2C(C#N)(C#N)C(C#N)(C#N)C1	none (no result: NCOA1 inh, SRC3 inh, NR5A2 inv ag)
CNC(=O)[C@@H](NC(=O)[C@H](CC(C)C)[C@H](O)C(=O)NO)C(C)(C)C	none (no result: NCOA1 inh, SRC3 inh, NR5A2 inv ag)
CN1C(=O)c2cc(NC(=O)Nc3ccc(F)c(F)c3)ccc2OC[C@H]2O[C@@H](CC(=O)O)CC[C@H]21	none (no result: NCOA1 inh, SRC3 inh, NR5A2 inv ag)
O=c1cc(N2CCN(c3cccc(Cl)c3Cl)CC2)[nH]c(=O)n1C1CCCCC1	none (no result: NCOA1 inh, SRC3 inh, NR5A2 inv ag, NCOA2 inhibitor)
COCCCNC(=O)C[C@H]1C(=O)N(Cc2ccc(OC)cc2)C2=CCCCC[C@@]21C(=O)OC	none (no result: NCOA1 inh, SRC3 inh, NR5A2 inv ag)
O=C(CC(Nc1ccc(Cl)cc1Cl)C(=O)O)c1ccccc1 (centres undefined)	NCOA1 inh 63, SRC3 inh 64
C[C@@H]1C[C@H]2[C@@H](C)C(=O)N3[C@H](c4ccccc4)[C@H](C)C[C@H]3[C@@H](C)C(=O)N2[C@@H]1c1ccccc1	none (no result: NCOA1 inh, SRC3 inh, NR5A2 inv ag)
CN(Cc1ccccc1)c1ncnc2sccc12	none
CCOc1cc2c(cc1OCC)C(c1ccc(OC)cc1)N(c1ccccc1)C(=O)C2 (centres undefined)	NR5A2 inv ag 76
CCc1ccc(/C=C2\SC(=S)N(CCC(=O)Nc3cc(C)on3)C2=O)cc1	none
CC(C)C[C@H]1COc2cccc(F)c2S(=O)(=O)N1Cc1cn(CC2CCCCC2)nn1	none (no result: NCOA1 inh, SRC3 inh, NR5A2 inv ag)
COc1ccccc1NS(=O)(=O)c1cccc(C(=O)NC2CCN(Cc3ccccc3)CC2)c1	none (no result: NR2F2 inh, NCOA2 inhibitor)
